Compound activity: PubChem, National Center for Advancing Translational Sciences (NCATS)
Compounds with a hit are over-represented: about 1.8% of the library has one in this group of screens.
GLP-1R inv ag = acts as inverse agonist at human GLP-1 receptor | AID 624417 | Potency, µM (top dose mostly 38.3 µM), for inactives: at the top dose activity change, negative = inhibition, actives largely listed as inhibitors | 410,000 tested, 1.6% active | HEK293 GLP-1R CRE-luciferase, luminescence, 24 h; GLP-1R form is constitutively active; also: % is scaled to controls: 0 for no effect and ±100 for the full control effect; nearly all actives have a fitted effect of over 55% in size
Target sequence (P43220 whole entry, looked up): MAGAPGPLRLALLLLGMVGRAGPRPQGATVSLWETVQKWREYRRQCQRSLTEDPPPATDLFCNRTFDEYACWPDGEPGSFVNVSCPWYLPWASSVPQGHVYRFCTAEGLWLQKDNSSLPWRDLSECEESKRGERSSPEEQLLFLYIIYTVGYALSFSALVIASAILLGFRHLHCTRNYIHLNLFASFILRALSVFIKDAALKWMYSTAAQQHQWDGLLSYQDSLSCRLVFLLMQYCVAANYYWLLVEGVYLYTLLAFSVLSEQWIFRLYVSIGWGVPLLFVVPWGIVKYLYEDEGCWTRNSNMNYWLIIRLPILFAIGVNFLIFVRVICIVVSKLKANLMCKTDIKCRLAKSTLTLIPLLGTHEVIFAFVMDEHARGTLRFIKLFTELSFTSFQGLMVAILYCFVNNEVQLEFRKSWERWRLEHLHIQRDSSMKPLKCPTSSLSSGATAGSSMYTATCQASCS
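Inverse agonists were sought by their lowering of basal cAMP reporter luciferase output in HEK293 cells stably carrying constitutively active human GLP-1R, after 24 h compound treatment.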
Tb PFK block = blocks T. brucei phosphofructokinase; O15648; T. brucei PFK, ADP-Glo luminescence; Potency, µM (top dose mostly 57.5 µM), without a hit: top-dose activity, negative = inhibition, usual class: inhibitors; 330,000 tested, 0.17% active; AID 485367;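 also: 0% = uninhibited 1x PFK enzyme wells and -100% = no-enzyme wells; nearly all actives have a fitted effect of over 60% in size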
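PFK 1.25 nM, F6P 0.5 mM, ATP 0.1 mM, 0.1 M TEA pH 8.0, 5 mM MgCl2, 0.01% Tween20, 0.1% BSA; 45 min RT. ADP-Glo readout. qHTS titration up to 57 uM; curves fitted, compounds curve-classed.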
Pin1 inh = human Pin1 inhibition; Pin1 FP peptide displacement, HiFluor488, 10 min; Potency, µM (titrated, usually from 115 µM), for the others: at the highest dose activity, negative = inhibition, usual class: inhibitors; 390,000 tested, 0.009% active; AID 504891; active = well fitted inhibition curve with a large enough effect in the polarisation, with a control signal flat, not every such curve was filed as active; inconclusive = small, poorly fitted or top-dose-only effect, or effect the other way, or a change in a side signal; inactive = no such curve, though single readings can be large or run the other way; the % refers to the polarisation; also: % is scaled to controls: 0 for no effect and ±100 for the full control effect
Tb PGK inh = T. brucei PGK inhibition. PGK/GAPDH coupled, Kinase-Glo luminescence, 60 min. Potency, µM (titrated, usually from 57.5 µM), inactives show at the top dose activity change, negative = inhibition, actives largely listed as inhibitors. 380,000 tested, 0.043% active. P07378. AID 602233; also: % is scaled to controls: 0 for no effect and ±100 for the full control effect; nearly all actives have a fitted effect of over 60% in size
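Recombinant glycosomal PGK reaction used 1,3-bisphosphoglycerate generated in-well by GAPDH (100nM final) in 100mM TEA pH 7.6, 5mM MgCl2, 0.01% Tween-20. After 60 minutes at room temperature, ATP was read by Kinase-Glo Plus luminescence end-point.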
GLP1R cytotox = cytotoxicity counter-screen for GLP-1 receptor inverse agonists; HEK293 cAMP-luciferase reporter cells, luminescence, 24 h; Potency, µM (series often up to 38.3 µM), for the others: top-dose activity change, negative = inhibition, most hits filed as inhibitors; 410,000 tested, 0.13% active; AID 624418;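 also: loss of luciferase light is scored as toxicity; % is scaled to controls: 0 for no effect and ±100 for the full control effect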
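Cells in DMEM/10% Nu serum/1% pen-strep, 1536-well format. Pre-incubated 12 h, dosed with 23 nL compound, incubated a further 24 h. Luciferase detection, 12 min at room temp, luminescence.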
GLP-1R agonist = agonists of human GLP-1 receptor. HEK293 GLP-1R CRE-luciferase, luminescence, 4-6 h; cells express a hypersensitive GLP-1R form. Potency, µM (series often up to 45.6 µM), inactives show top-dose activation, hits mostly activators. P43220. AID 624172. 380,000 tested, 0.007% active; also: % of control where 0% means no effect
* = called active by the depositor; i = inactive; ? = inconclusive; nt = not tested or not shown. Unless noted, calls follow the shape of the dose curve; as a rule, active = well fitted curve in the direction sought with a large enough effect; inconclusive = small, poorly fitted or top-dose-only effect, or another doubt; inactive = no such curve, though single readings can be large; an effect the other way counts as inactive or inconclusive. Potency is read from the fitted curve at half-maximal effect.

SMILES	GLP-1R inv ag	Tb PFK block	Pin1 inh	Tb PGK inh	GLP1R cytotox	GLP-1R agonist
CC(C)CCNC(=S)Nc1ccc([N+](=O)[O-])cc1	11µM*	0%	-2%	-3%	?	-1%
NNC(=O)Nc1cccc(C(F)(F)F)c1	10%	4%	-1%	i	1%	0%
COc1cccc(CCN2CCC(CNS(=O)(=O)c3cc(-c4cc(C)no4)ccc3C)CC2)c1	4.5µM*	0%	0%	-2%	?	-9%
CN(C)CCCN(C(=O)c1ccco1)c1nc2ccc(Cl)cc2s1	?	0%	0%	-10%	?	7%
O=C(Nc1ccc(F)cc1F)c1sccc1SCc1cccc(C(F)(F)F)c1	10µM*	0%	-3%	6%	-3%	-5%
CC(C)c1onc(C(=O)N2CCN(C(c3ccccc3)c3ccccc3)CC2)c1[N+](=O)[O-]	2.5µM*	-1%	1%	3%	27%	-3%
CCSC1=NS(=O)(=O)c2ccccc21	nt	nt	-8%	nt	nt	nt
COc1ccc(N(C(=O)c2ccccc2C)S(=O)(=O)c2ccc(C)cc2)cc1	10µM*	nt	15%	i	-3%	nt
O=C(CCn1cnc2onc(-c3ccc(F)cc3)c2c1=O)Nc1ccc(F)c(Cl)c1	13µM*	nt	5%	nt	-10%	nt
O=C(c1ccc(F)cc1)C(CCCCCC(CN1CCOCC1)C(=O)c1ccc(F)cc1)CN1CCOCC1 (stereo not given)	10µM*	0%	9%	1%	-15%	-1%
CCCN1CCN(C(=O)C2CCN(S(=O)(=O)c3c(C)noc3/C=C/c3ccc(C)cc3)CC2)CC1	3.2µM*	-3%	-7%	-7%	?	8%
COc1ccc(S(=O)(=O)Nc2cccc(-c3ccc(N4CCOCC4)nn3)c2)cc1F	3%	nt	-1%	i	-3%	nt
CC(=O)Nc1sc2c(c1-c1nc3ccccc3s1)CNCC2	nt	nt	-2%	nt	nt	nt
O=c1c(O[C@@H]2O[C@H](CO)[C@H](O)[C@H](O)[C@H]2O)c(-c2ccc(O)c(O)c2)oc2cc(O)cc(O)c12	nt	6.7µM*	nt	nt	nt	nt
Cc1c(C(=O)N2c3ccccc3CC2C)oc2ccccc12 (stereo not given)	10µM*	2%	-13%	-2%	-16%	-3%
COc1cc(-c2nnc(SCC(=O)Nc3cccc(C#N)c3)o2)cc(OC)c1OC	14%	nt	2%	-14%	-13%	nt
Cc1ccc(/C(=C\CN2CCCC2)c2cccc(/C=C/C(=O)O)n2)cc1	nt	nt	nt	nt	nt	-3%
COc1ccc(-c2cc(C)nc(SCc3cccc(C(=O)O)c3)n2)cc1	24%	0%	6%	-9%	-12%	11%
CCCOc1cc(C)c(Cl)cc1S(=O)(=O)N(CC)CC	2.5µM*	-1%	19%	-5%	1%	0%
CC(Nc1nc(-c2ccc(F)cc2)cs1)c1nc2cc(C(F)(F)F)ccc2n1CCCO (stereo not given)	7.9µM*	nt	4%	-4%	-9%	-1%
Cn1cccc1/C=N\NC(=O)C1COc2ccc(C(C)(C)C)cc2O1 (stereo not given)	10µM*	-1%	3%	-11%	3%	14%
C#Cc1ccc(C(=O)Nc2ccc(N3CCC(C)CC3)c(C(N)=O)c2)cc1	8.9µM*	6%	4%	1%	-13%	9%
Cc1cccc(C)c1OCc1nc2ccccc2c(=O)n1/N=C/c1c[nH]c2ccccc12	2.8µM*	-1%	13%	0%	-23%	0%
CC(C)N(Cc1ccccc1)C(=O)C1CCCN(c2ncnc3onc(-c4ccc(F)cc4)c23)C1 (stereo not given)	?	nt	5%	-6%	1%	nt
